# Screening results from PubChem.
# Statin myotox sup – suppression of simvastatin myotoxicity; rescue of ATP level, % at 7.49 µM; C2C12 myotubes + simvastatin, ATP luminescence, 48 h; scaled: DMSO 0, geranylgeraniol control 100; 330,000 tested, 0.78% active; AID 602340;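 active = mean ATP rescue above about 67%, or every replicate alone reaching that limit, limit read from the data, passing the limit was not always enough; inconclusive = no clear call, values can overlap the other calls; inactive = mean under the limit and some replicate under it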;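 note: myotubes were challenged with 10 µM simvastatin during compound exposure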
# FXN GAA850 act – frataxin GAA850 promoter activation. AID 540364. HEK293 lucGAA850 FXN promoter luciferase reporter, 24 h; percent of 10 µM SAHA response. activation, % at 6 µM. 360,000 tested, 0.56% active;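 active = activation above the average of all compounds screened plus 3 SD, cutoff fixed separately per campaign, cut at about 7.5% in these data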;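 note: 0% = DMSO wells and 100% = 10 µM SAHA wells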
# esBAF inh – SWI/SNF esBAF complex inhibition; mouse ES cells, Bmi1-luciferase knock-in reporter, 24 h; 100% = twice the neutral-well signal; reporter increase, % at 12.5 µM; 350,000 tested, 2% active; in the data active = activation above about 40%; inconclusive = no clear call, values can overlap the other calls;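 note: 0% = median of the plate's neutral control wells and 100% = double that signal; a rise in the Bmi1 reporter signal indicates esBAF inhibition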
# Wnt bcat act – activators of Wnt/beta-catenin signaling. Wnt/beta-catenin reporter cell assay, activator, plate reader. activation, % at 9.35 µM. 300,000 tested, 1.2% active; in the data active = activation above about 30%, passing the limit was not always enough; inconclusive = no clear call, values can overlap the other calls;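 note: 0% = neutral control wells and 100% = positive control wells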
# MITF act – increases MITF-driven TRPM1 promoter luciferase signal; SK-MEL-5 TRPM1-promoter luciferase, 24 h; % of positive control, neutral wells = 0; activation, % at 12.5 µM; 300,000 tested, 0.75% active;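 active = mean activation of at least 80% with every replicate also reaching 80%; inconclusive = mean reaches 80% but some replicate falls short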;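 note: 0% = neutral control wells and 100% = parthenolide positive control wells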
# Active calls of the source: *; ? = inconclusive; . = no result shown. Hits are enriched below; roughly 3.3% of the tested compounds scored in any of these assays.
SMILES,Statin myotox sup,FXN GAA850 act,esBAF inh,Wnt bcat act,MITF act
N#C/C(C(=O)N1CCOCC1)=C1/SC(Cc2ccccc2Cl)C(=O)N1c1ccccc1 (stereo not given),.,0.9,.,34.7*,3.0
CC(C)(C)c1ccc(OCc2ccc(C(=O)Nc3cccnc3)o2)cc1,-49.0,1.5,63.1*,?,5.4
COc1ccc(NC(=O)Nc2ccc3c(c2)C(=O)N([C@H](C)CO)C[C@H](C)[C@@H](CN(C)C(=O)Nc2ccc(C(F)(F)F)cc2)OCCCC[C@H](C)O3)cc1,.,.,2.4,.,.
CCOC(=O)c1sc2nc3c(cc2c1N)COC(C)(C)C3,.,4.3,.,53.2*,?
Cc1ccc(NC(=O)c2noc3c2CCC3)cc1C,.,2.4,.,32.7*,47.2
O=S(=O)(c1ccccc1C(F)(F)F)N1CCN(S(=O)(=O)c2ccccc2C(F)(F)F)CC1,112.6*,0.3,-5.0,.,-16.4
CCOCCCNc1nc2c(-c3ccccc3)nnn2c2ccccc12,88.3*,1.4,-8.0,-2.4,-21.3
C[C@@H]1CN([C@H](C)CO)S(=O)(=O)c2ccc(C#CC3(O)CCCC3)cc2O[C@@H]1CN(C)C(=O)Cc1cccnc1,12.8,.,-4.6,.,.
Cc1ccc(S(=O)(=O)N(C)C[C@H]2Oc3ccc(NC(=O)c4ccncc4)cc3CC(=O)N([C@@H](C)CO)C[C@H]2C)cc1,3.0,.,4.5,.,.
CC(C)(O)[C@H]1Cc2cc3ccc(=O)oc3cc2O1,6.0,4.8,-0.2,11.0,97.7*
O=C(O)c1ccc(COc2ccc3ccccc3c2)o1,.,3.0,.,50.8*,40.2
Cc1ccc2[nH]cc(CCNC(=O)Nc3ccccc3)c2c1,45.2,-0.8,-4.9,.,-2.8
CCN1CCCC1CNC(=O)c1ccc2c(c1)NC(=O)/C(=C\c1ccccc1Cl)S2 (stereo not given),-7.5,1.3,-7.8,-6.4,.
C[C@@H]1CN([C@H](C)CO)C(=O)Cc2cc(NC(=O)Cn3cnnn3)ccc2O[C@H]1CN(C)Cc1ccc2c(c1)OCO2,30.9,.,0.1,.,.
C[C@H](CO)N1C[C@H](C)[C@@H](CN(C)Cc2cncnc2)Oc2ncc(-c3ccc(F)cc3)cc2C1=O,-13.5,.,-1.6,.,.
CCC1Oc2ccccc2C(=O)N(CC(=O)c2ccc3c(c2)OCCO3)C1=O (stereo not given),4.6,4.8,68.7*,-4.1,52.0
Cc1ccc(-c2nn(Cc3ccccc3)cc2/C=C/C(=O)O)cc1C,85.8*,0.5,-4.8,-1.6,-2.4
COc1ccc(S(=O)(=O)N(C)C[C@@H]2Oc3ccc(NS(=O)(=O)c4cccs4)cc3C(=O)N([C@H](C)CO)C[C@H]2C)cc1,.,.,1.5,.,.
Cc1ccc2oc(-c3cccc(NC(=S)NC(=O)c4cccs4)c3)nc2c1,.,3.2,.,22.3,12.1
O=C(CSc1nnc(-c2cccs2)o1)c1cccs1,2.4,4.1,104.0*,.,?
Cc1nc(NC(=O)CSc2ccc(-c3nc4ccccc4[nH]3)cn2)sc1C,.,2.8,.,.,7.6
O=c1nc2sc3ccccc3n2c(=O)n1-c1cccc(Cl)c1,5.8,5.1,76.2*,.,.
Cc1ccc(S(=O)(=O)N[C@@H]2CC[C@H](CCn3cc(C4CC4)nn3)O[C@H]2CO)cc1,0.2,.,-0.8,.,.
O=C(NCCC1=CCCCC1)c1cc(COc2c(F)cccc2F)on1,-15.0,-0.1,13.8,0.7,15.7
NC(=O)COC(=O)C(Cc1ccccc1)NS(=O)(=O)c1ccccc1F (stereo not given),109.3*,0.6,-7.5,-3.3,-2.7
SMILES,Statin myotox sup,FXN GAA850 act,esBAF inh,Wnt bcat act,MITF act
Cc1ccnc(NC(=O)COc2ccc3c(c2)CCC3)c1,-1.4,4.3,52.9*,-19.1,41.6
COc1cccc(OCc2cc(C(=O)NCc3ccccn3)no2)c1,11.2,6.5,61.3*,16.4,110.2*
CS(=O)(=O)N1CCCCC1c1cc(C(=O)Nc2cccc(C#N)c2)no1 (stereo not given),1.5,2.4,11.4,-0.9,.
CNC[C@@H]1OCCCC[C@H](C)Oc2ccc(NC(=O)Cc3ccccc3)cc2C(=O)N([C@H](C)CO)C[C@@H]1C,2.2,.,2.4,.,.
COc1ccc(Nc2ccnc(Nc3ccc(OC)cc3)n2)cc1,.,0.9,.,48.1*,24.6
NNC(=O)c1ccc(COc2ccc3ccccc3c2)cc1,.,-2.2,.,33.0*,30.3
COc1ncccc1-c1nnn(-c2ccc(F)cc2)n1,-9.7,4.1,53.8*,34.1*,-15.3
O=C(N/N=C/c1ccc2c(c1)OCO2)c1ccccn1,-31.5,-0.8,-60.5,-1.1,-4.4
Cc1noc(C)c1S(=O)(=O)N(C)C[C@H]1OCCCC[C@H](C)Oc2ccc(NC(=O)Cc3ccccc3)cc2C(=O)N([C@@H](C)CO)C[C@H]1C,.,.,0.6,.,.
COc1cccc(-c2cc3nc(NCc4cccnc4)n(C)c(=O)c3s2)c1,-14.6,5.7,45.7*,-0.3,.
O=C(c1ccccc1)c1ccc(-c2ccc(O)cc2)cc1,-20.0,6.8,76.2*,35.3*,24.0
CN1C(=O)CC(N2CCN(c3ccccc3)CC2)C1=O (stereo not given),137.9*,-0.6,5.1,-7.2,-6.1
C[C@@H]1CN([C@@H](C)CO)C(=O)c2cc(NS(=O)(=O)c3ccc(Cl)cc3)ccc2O[C@@H]1CN(C)C(=O)Nc1ccc(C(F)(F)F)cc1,-3.0,.,3.1,.,.
COc1ccccc1NC(=O)N[C@H]1CC[C@H](CC(=O)N2CCC(Cc3ccccc3)CC2)O[C@H]1CO,-1.3,.,8.5,.,.
CCCn1c(O)c(C=Nc2ccccc2)sc1=S,-1.3,4.5,80.6*,-0.1,79.3
CC(C)OC(=O)/C(=C/c1ccc2c(c1)c1ccccc1n2C)NC(=O)c1ccccc1,.,0.1,.,27.6,30.9
C[C@H](CO)N1C[C@H](C)[C@@H](CN(C)S(=O)(=O)c2ccc(Cl)cc2)OCCCC[C@H](C)Oc2ccc(NS(C)(=O)=O)cc2C1=O,-47.3,.,-3.3,.,.
CNc1oc(-c2ccccc2)nc1C#N,.,1.3,.,0.8,-4.2
Cc1ccc(NC(=O)c2cc(C)nc3ccccc23)cc1,-6.4,2.4,-8.4,0.4,.
O=C(COc1ccc(Cl)cc1Cl)NC1CCSC1=O (stereo not given),13.8,2.8,14.0,.,93.5*
O=[N+]([O-])c1cccc(-c2csc(Nc3ccccc3)n2)c1,1.0,6.4,52.4*,9.2,43.9
CNC[C@H]1Oc2ncc(/C=C/c3ccccc3)cc2C(=O)N([C@@H](C)CO)C[C@H]1C,-4.2,.,-23.7,.,.
Oc1ccc(C2C(c3ccccc3)=NN=C(c3ccc(Cl)cc3)N2O)c(O)c1 (stereo not given),-15.9,-0.5,46.4*,2.7,19.4
CC(C)NC(=O)N(C)C[C@@H]1OCc2ccccc2-c2c(n(C)c3ccccc23)C(=O)N([C@H](C)CO)C[C@@H]1C,-12.6,.,8.7,.,.
c1ccc(COc2ccc(-c3cc4nc(NCc5ccc6c(c5)OCO6)ccn4n3)cc2)cc1,16.6,-0.9,28.6,6.4,.
Cc1ccc(S(=O)(=O)N2C[C@H](O)COC[C@@H]3O[C@H](CC(=O)NCCN4CCCCC4)CC[C@H]32)cc1,-0.9,.,-3.0,.,.
CC(C)NC(=O)N(C)C[C@@H]1Oc2c(NC(=O)C3CCCCC3)cccc2C(=O)N([C@@H](C)CO)C[C@H]1C,-1.0,.,7.9,.,.
